This is part of a sample that, as a whole, favours compounds with a hit. Of some 79,000 tested, about 15% had one in any assay. Active and inactive are the calls of the source. No stated cut-off is given here; in the data, active means growth inhibition above about 70%; inactive means the rest.
Experiments:
[1] = NCI Yeast Anticancer Drug Screen. Data for the rad52 strain (AID 147);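 further: 0% = growth of vehicle-treated control cultures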; conditions: S. cerevisiae rad52 mutant growth inhibition, active compounds read high
Outline: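 Vehicle-treated cultures served as the reference for growth inhibition of compound-exposed yeast bearing a DNA repair mutation.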

[2] = NCI Yeast Anticancer Drug Screen. Data for the rad50EPP+ strain (AID 151);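 further: 0% = growth of vehicle-treated control cultures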; conditions: S. cerevisiae rad50 mutant strain, active compounds read high
Outline: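 In this screen, rad50EPP+ yeast were exposed to compounds. Growth inhibition was scored against vehicle-treated controls.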

[3] = NCI Yeast Anticancer Drug Screen. Data for the mgt1 strain (AID 153); conditions: S. cerevisiae mgt1 mutant growth inhibition, active compounds read high
Outline: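 mgt1 strain exposed; growth vs vehicle control recorded as inhibition.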

[4] = NCI Yeast Anticancer Drug Screen. Data for the rad50 strain (AID 155);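 further: 0% = growth of vehicle-only cultures of the same strain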; conditions: S. cerevisiae rad50 strain growth inhibition, active compounds read high
Outline: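 Readout: growth inhibition relative to vehicle-treated cultures. Compound exposure was carried out in a genetically defined yeast strain deficient in DNA damage repair.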

[5] = NCI Yeast Anticancer Drug Screen. Data for the mec2-1 strain (AID 157); conditions: S. cerevisiae mec2-1 strain, active compounds read high
Outline: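 Vehicle-treated cultures served as reference for growth inhibition of compound-exposed mec2-1 yeast.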

[6] = NCI Yeast Anticancer Drug Screen. Data for the rad14 strain (AID 159);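 further: 0% = growth of vehicle-treated control cultures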; conditions: S. cerevisiae rad14 strain growth inhibition, active compounds read high
Outline: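 Growth inhibition vs vehicle controls; genetically altered yeast strain (DNA damage repair defect) treated with test compounds.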

[7] = NCI Yeast Anticancer Drug Screen. Data for the sgs1 mgt1 strain (AID 161);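 further: 0% = growth of cultures given vehicle only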; conditions: S. cerevisiae sgs1 mgt1 strain, active compounds read high
Outline: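 Genetically altered yeast, compound exposure, growth inhibition relative to vehicle.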

[8] = NCI Yeast Anticancer Drug Screen. Data for the CLN2oe strain (AID 163);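 further: 0% = growth of vehicle-only control cultures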; conditions: S. cerevisiae CLN2oe strain, active compounds read high
Outline: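 Inhibition relative to vehicle-treated yeast is reported. Cells: strain with genetic alteration in cell-cycle control, grown with compound.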

[9] = NCI Yeast Anticancer Drug Screen. Data for the cln2 rad14 strain (AID 165);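 further: 0% = growth equal to vehicle treated cultures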; conditions: S. cerevisiae cln2 rad14 strain, active compounds read high
Outline: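 Each compound was tested on cln2 rad14 yeast. Inhibition of growth was calculated against vehicle-exposed controls.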

[10] = NCI Yeast Anticancer Drug Screen. Data for the bub3 strain (AID 167); conditions: S. cerevisiae bub3 mutant strain, active compounds read high
Outline: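 Readout: yeast growth inhibition, expressed relative to vehicle-only wells. The test organism is a mutant strain from a panel with lesions in DNA repair or checkpoint genes.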

[11] = NCI Yeast Anticancer Drug Screen. Data for the wt2 strain (AID 169);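 further: 0% = growth of vehicle-treated yeast cultures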; conditions: S. cerevisiae wt2 strain growth inhibition, active compounds read high
Outline: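 Inhibition of yeast growth was determined after compound treatment, normalised to controls receiving only vehicle.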

[12] = NCI Yeast Anticancer Drug Screen. Data for the mlh1 strain (AID 171);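 further: 0% = growth of vehicle-treated control cultures of the same strain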; conditions: S. cerevisiae mlh1 strain growth inhibition, active compounds read high
Outline: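 Vehicle-normalised growth inhibition of a repair- or checkpoint-altered yeast strain following compound treatment.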

[13] = NCI Yeast Anticancer Drug Screen. Data for the sgs1 strain (AID 173);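 further: 0% = growth of vehicle-only control cultures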; conditions: S. cerevisiae sgs1 mutant, active compounds read high
Outline: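 Screen format: yeast with repair or checkpoint alterations, compound exposure, growth read relative to vehicle.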

[14] = NCI Yeast Anticancer Drug Screen. Data for the mlh1 rad18 strain (AID 175); conditions: S. cerevisiae mlh1 rad18 strain growth inhibition, active compounds read high
Outline: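 Vehicle-treated cultures served as the reference for growth inhibition in a yeast strain carrying DNA damage repair alterations exposed to each compound.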

[15] = NCI Yeast Anticancer Drug Screen. Data for the rad18 strain (AID 177); conditions: S. cerevisiae rad18 mutant growth inhibition, active compounds read high
Outline: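 Test articles were incubated with altered yeast defective in DNA damage repair. Results are given as inhibition of growth versus vehicle.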

[16] = at 5.0 µM (retest, dose inferred, filed as 0.5)
[17] = at 50.0 µM (retest, dose inferred, filed as 5.0)

Measured: growth inhibition

C[CH2][Sn]([CH2]C)([O]S(C)(=O)=O)[O]S(C)(=O)=O
inactive: [1]; at 1.2 µM -24% | [1]; at 3.7 µM -17% | [1]; at 11.0 µM -24% | [1]; at 33.0 µM -10% | [1]; at 100.0 µM 11% | [2]; at 1.2 µM -28% | [2]; at 3.7 µM -30% | [2]; at 11.0 µM -25% | [2]; at 33.0 µM -14% | [2]; at 100.0 µM -19% | [3]; at 1.2 µM 0% | [3]; at 3.7 µM 0% | [3]; at 11.0 µM -11% | [3]; at 33.0 µM -7% | [3]; at 100.0 µM 37% | [4]; at 1.2 µM -21% | [4]; at 3.7 µM -6% | [4]; [16] 18% | [4]; at 11.0 µM -15% | [4]; at 33.0 µM -20% | [4]; [17] 57% | [4]; at 100.0 µM 6% | [5]; at 1.2 µM -15% | [5]; at 3.7 µM -4% | [5]; [16] 13% | [5]; at 11.0 µM -9% | [5]; at 33.0 µM -4% | [5]; [17] 58% | [5]; at 100.0 µM 16% | [6]; at 1.2 µM -21% | [6]; at 3.7 µM -18% | [6]; at 11.0 µM -17% | [6]; at 33.0 µM -10% | [6]; at 100.0 µM -9% | [7]; [16] 14% | [7]; [17] 58% | [7]; at 50.0 µM 50% | [8]; at 1.2 µM -78% | [8]; at 3.7 µM -94% | [8]; at 11.0 µM -65% | [8]; at 33.0 µM -103% | [8]; at 100.0 µM -62% | [9]; [16] 6% | [9]; [17] 18% | [9]; at 50.0 µM 46.2% | [10]; at 1.2 µM -28% | [10]; at 3.7 µM -25% | [10]; [16] 36% | [10]; at 11.0 µM -17% | [10]; at 33.0 µM -27% | [10]; [17] 50% | [10]; at 50.0 µM 45.5% | [10]; at 100.0 µM 24% | [11]; at 1.2 µM -56% | [11]; at 3.7 µM -44% | [11]; at 11.0 µM -46% | [11]; at 33.0 µM 3% | [11]; at 100.0 µM 55% | [12]; at 1.2 µM -51% | [12]; at 3.7 µM -29% | [12]; at 11.0 µM -33% | [12]; at 33.0 µM -37% | [12]; at 100.0 µM 0% | [13]; at 1.2 µM -27% | [13]; at 3.7 µM -16% | [13]; at 11.0 µM -22% | [13]; at 33.0 µM -7% | [13]; at 100.0 µM 15% | [14]; [16] 33% | [14]; at 50.0 µM 56.6% | [15]; at 1.2 µM -28% | [15]; at 3.7 µM -19% | [15]; at 11.0 µM -13% | [15]; at 33.0 µM -15% | [15]; at 100.0 µM 25%
active: [4]; at 50.0 µM 76.2% | [5]; at 50.0 µM 85.3% | [14]; [17] 80%

C/C(CCl)=N/NC1=NC(c2ccccc2Cl)P(=O)(NCCCNP2(=O)SC(N/N=C(/C)CCl)=NC2c2ccccc2Cl)S1 (stereo unspecified)
active: [4]; at 50.0 µM 96% | [5]; at 50.0 µM 96.3% | [7]; at 50.0 µM 93.2% | [9]; at 50.0 µM 92.3% | [10]; at 50.0 µM 95.2% | [14]; at 50.0 µM 95.9%
inactive: [1]; at 1.2 µM -2% | [1]; at 3.7 µM -2% | [1]; at 11.0 µM -2% | [1]; at 33.0 µM 5% | [1]; at 100.0 µM 8% | [2]; at 1.2 µM 0% | [2]; at 3.7 µM 2% | [2]; at 11.0 µM 10% | [2]; at 33.0 µM 43% | [2]; at 100.0 µM 33% | [4]; at 1.2 µM 4% | [4]; at 3.7 µM 4% | [4]; [16] -21% | [4]; at 11.0 µM 23% | [4]; at 33.0 µM 38% | [4]; [17] 8% | [4]; at 100.0 µM 34% | [5]; at 1.2 µM -4% | [5]; at 3.7 µM -4% | [5]; [16] -12% | [5]; at 11.0 µM -6% | [5]; at 33.0 µM -5% | [5]; [17] 2% | [5]; at 100.0 µM -1% | [6]; at 1.2 µM 0% | [6]; at 3.7 µM -1% | [6]; at 11.0 µM -4% | [6]; at 33.0 µM 2% | [6]; at 100.0 µM 5% | [7]; [16] -2% | [7]; [17] 51% | [8]; at 1.2 µM -13% | [8]; at 3.7 µM -4% | [8]; at 11.0 µM -1% | [8]; at 33.0 µM -16% | [8]; at 100.0 µM -22% | [9]; [16] -18% | [9]; [17] -4% | [10]; at 1.2 µM 0% | [10]; at 3.7 µM -5% | [10]; [16] -32% | [10]; at 11.0 µM 0% | [10]; at 33.0 µM 25% | [10]; [17] 61% | [10]; at 100.0 µM 18% | [11]; at 1.2 µM 0% | [11]; at 3.7 µM -2% | [11]; at 11.0 µM -2% | [11]; at 33.0 µM 17% | [11]; at 100.0 µM 13% | [12]; at 1.2 µM -2% | [12]; at 3.7 µM 3% | [12]; at 11.0 µM 4% | [12]; at 33.0 µM 22% | [12]; at 100.0 µM 16% | [13]; at 1.2 µM 0% | [13]; at 3.7 µM -2% | [13]; at 11.0 µM 0% | [13]; at 33.0 µM 19% | [13]; at 100.0 µM 16% | [14]; [16] -5% | [14]; [17] 18% | [15]; at 1.2 µM 1% | [15]; at 3.7 µM 10% | [15]; at 11.0 µM 9% | [15]; at 33.0 µM 27% | [15]; at 100.0 µM 23%
